Compounds without any hit were thinned out: in the full panel of roughly 83,000, 20% have a hit.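 Growth was measured after 48 h exposure to one concentration of compound in 96-well plates. Values under 10 count as active.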 A number with no mark means an inactive call. Active and inactive are the calls of the source.

Among the test systems are SK-MEL-2 melanoma; EKVX NSCLC; SN12C renal; TK-10 renal; ACHN renal; CAKI-1 renal; A498 renal; CCRF-CEM leukemia; MOLT-4 leukemia; RPMI-8226 leukemia; OVCAR-8 ovarian; OVCAR-5 ovarian; OVCAR-4 ovarian; SK-OV-3 ovarian; IGROV1 ovarian; HS 578T breast; NCI/ADR-RES ovarian; UO-31 renal; SR leukemia; OVCAR-3 ovarian.
Holding throughout (experiment): NCI-60 one-dose screen, 48 h (100 = growth as untreated, 0 = no growth, -100 = all killed)
Settings in all cases: 10 µM unless noted

As to `COc1ccc(-c2nc3ccccc3n3cccc23)cc1`, the growth was 111% in the experiment with SK-MEL-2 melanoma; 97.2% in the experiment on EKVX NSCLC; 95.1% in the experiment on SN12C renal; 138% in the experiment with TK-10 renal; 105% with ACHN renal; 85.5% in the experiment on CAKI-1 renal. The growth in the experiment with A498 renal is 99.4%; with CCRF-CEM leukemia, 89.9%; in the experiment with MOLT-4 leukemia, 101%; in the experiment with RPMI-8226 leukemia it was 75.6%; in the experiment with OVCAR-8 ovarian it was 103%; with OVCAR-5 ovarian, 113%. Further, the growth with OVCAR-4 ovarian is 99.8%; in the experiment on SK-OV-3 ovarian it was 122%; in the experiment with IGROV1 ovarian, 47.1%; with HS 578T breast it was 111%; in the experiment on NCI/ADR-RES ovarian, 107%.
On to `O=C(O)CSc1ccc(NCc2oc(CO)cc(=O)c2O)cc1`, for which the growth in the experiment with SK-MEL-2 melanoma was 119%; with EKVX NSCLC, 106%; in the experiment on SN12C renal it was 98.2%; in the experiment with UO-31 renal, 80%; in the experiment on TK-10 renal it was 111%; with ACHN renal, 97.3%. Further, the growth in the experiment on CAKI-1 renal was 98.4%; in the experiment on MOLT-4 leukemia, 88.3%; with SR leukemia it was 81.8%; with OVCAR-8 ovarian, 102%; with OVCAR-5 ovarian, 102%; in the experiment with OVCAR-4 ovarian it was 103%. Further, the growth was 98.7% in the experiment with SK-OV-3 ovarian; 105% with IGROV1 ovarian; 110% with OVCAR-3 ovarian; 90.9% in the experiment on HS 578T breast; 94.3% in the experiment with NCI/ADR-RES ovarian.
Turning to `COc1ccc(-c2nc(SCCC(C)C)nc(Nc3ccc(C(=O)O)cc3)c2C#N)cc1`, the growth is 70% in the experiment with SK-MEL-2 melanoma; 87.7% in the experiment on EKVX NSCLC; 90.6% in the experiment on SN12C renal; 86.7% with TK-10 renal; 83.9% in the experiment on ACHN renal; 92.1% in the experiment with CAKI-1 renal. The growth with A498 renal was 62.5%; in the experiment with CCRF-CEM leukemia, 73.5%; with MOLT-4 leukemia it was 78.7%; in the experiment on SR leukemia, 77.3%; in the experiment with RPMI-8226 leukemia it was 62.9%; with OVCAR-8 ovarian, 93.9%. Also, the growth was 105% in the experiment on OVCAR-5 ovarian; 89.2% in the experiment on OVCAR-4 ovarian; 109% in the experiment on SK-OV-3 ovarian; 110% in the experiment on IGROV1 ovarian; 97.5% in the experiment with OVCAR-3 ovarian; 94.2% in the experiment with HS 578T breast. Moreover, the growth in the experiment with NCI/ADR-RES ovarian is 102%.
`COc1ccc(/C(C)=N/NC(=O)c2ccc(S(C)(=O)=O)cc2)cc1OC`: the growth is 101% in the experiment on SK-MEL-2 melanoma; 96.3% with EKVX NSCLC; 100% in the experiment on SN12C renal; 102% with TK-10 renal; 108% in the experiment on ACHN renal; 91.6% with CAKI-1 renal. Moreover, the growth with A498 renal was 94.1%; with CCRF-CEM leukemia, 115%; in the experiment with MOLT-4 leukemia, 71.1%; in the experiment with SR leukemia, 97.6%; in the experiment with RPMI-8226 leukemia, 130%; with OVCAR-8 ovarian, 110%. Moreover, the growth with OVCAR-5 ovarian is 106%; in the experiment with OVCAR-4 ovarian it was 97.7%; in the experiment with SK-OV-3 ovarian it was 88.4%; in the experiment with IGROV1 ovarian, 109%; in the experiment on OVCAR-3 ovarian it was 113%; in the experiment on HS 578T breast, 100%. In the experiment on NCI/ADR-RES ovarian, the growth was 113%.
On to `COc1ccc(-c2cc(C(=O)Nc3ccc(Br)cc3)nc3[nH]c(=O)sc23)cc1`, for which the growth was -5.01% (active) with SK-MEL-2 melanoma; 37.2% in the experiment with EKVX NSCLC; 20.4% in the experiment with SN12C renal; 19.9% in the experiment on TK-10 renal; 54.8% with ACHN renal; 34.6% in the experiment with CAKI-1 renal. In addition, the growth with A498 renal was -2.87% (active); with CCRF-CEM leukemia, 29.8%; in the experiment on MOLT-4 leukemia it was 27.8%; with SR leukemia, 65.1%; with RPMI-8226 leukemia it was 14.2%; in the experiment on OVCAR-8 ovarian it was 43.1%. Moreover, the growth with OVCAR-5 ovarian was 84.9%; in the experiment on OVCAR-4 ovarian, 34.2%; in the experiment on SK-OV-3 ovarian, 26.7%; in the experiment with IGROV1 ovarian it was 25.2%; in the experiment with OVCAR-3 ovarian it was 36.9%; in the experiment with HS 578T breast it was 41.6%. Moreover, in the experiment with NCI/ADR-RES ovarian, the growth was 40.7%.
Turning to `COc1ccc(C(=O)OC2C(OC3C(O)COC(O[C@H]4C[C@H]5[C@@H]6CC=C7C[C@@H](O)CC[C@]7(C)[C@H]6CC[C@]5(C)[C@H]4[C@H](C)C(=O)CCC(C)C)C3OC(N)=O)OCC(O)C2O)cc1` (stereo partly specified), the growth is -62% (active) in the experiment with SK-MEL-2 melanoma; 19.5% in the experiment with EKVX NSCLC; 44.7% with SN12C renal; -1.71% (active) in the experiment on TK-10 renal; 40.5% with ACHN renal; -36.7% (active) in the experiment with CAKI-1 renal. The growth in the experiment with A498 renal was -80.1% (active); with CCRF-CEM leukemia, -25.8% (active); with MOLT-4 leukemia, -42.3% (active); in the experiment on SR leukemia it was -14.1% (active); with RPMI-8226 leukemia it was -32.8% (active); in the experiment on OVCAR-8 ovarian it was 25.3%. The growth is 36.3% with OVCAR-5 ovarian; 44.1% in the experiment with OVCAR-4 ovarian; -37.2% (active) with SK-OV-3 ovarian; 19.5% with IGROV1 ovarian; 58.3% in the experiment on OVCAR-3 ovarian; -29.9% (active) with HS 578T breast. In addition, the growth in the experiment with NCI/ADR-RES ovarian is 86.2%.
As to `Cc1ccc(C)c(NC(=O)c2sc3c(=O)[nH]cnc3c2C)c1`, the growth is 41.4% with SK-MEL-2 melanoma; 85% with EKVX NSCLC; 101% in the experiment with SN12C renal; 77.8% in the experiment with TK-10 renal; 116% in the experiment with ACHN renal; 64.5% in the experiment on CAKI-1 renal. For the same molecule, the growth was 70.3% in the experiment on A498 renal; 83.1% in the experiment with CCRF-CEM leukemia; 69.9% in the experiment with MOLT-4 leukemia; 15.8% in the experiment with SR leukemia; 87.7% with RPMI-8226 leukemia; 98.2% in the experiment with OVCAR-8 ovarian. The growth is 127% with OVCAR-5 ovarian; 101% in the experiment with SK-OV-3 ovarian; 79.8% in the experiment on IGROV1 ovarian; 70.7% in the experiment on OVCAR-3 ovarian; 78.9% in the experiment with HS 578T breast; 58% in the experiment on NCI/ADR-RES ovarian.
As to `CCCCCCCCCCCCCCCC1=NCCN1`, the growth with SK-MEL-2 melanoma was 96%; in the experiment on EKVX NSCLC, 85.2%; in the experiment on SN12C renal, -51.6% (active); in the experiment with TK-10 renal, 102%; with ACHN renal it was 71.2%; in the experiment on CAKI-1 renal, 81.3%. Moreover, the growth in the experiment on A498 renal is 65.5%; with MOLT-4 leukemia, -27.3% (active); in the experiment on SR leukemia, -44.9% (active); in the experiment on RPMI-8226 leukemia, 40.8%; with OVCAR-8 ovarian, 84.5%; with OVCAR-5 ovarian, 69%. The growth was 78% with OVCAR-4 ovarian; 99.2% in the experiment on SK-OV-3 ovarian; 42.3% in the experiment on IGROV1 ovarian; 77% in the experiment on OVCAR-3 ovarian; 84.4% in the experiment with HS 578T breast; 75.4% in the experiment on NCI/ADR-RES ovarian.
